Rows were chosen to be rich in hits. Some 4.3% of all compounds tested hit in one or more screens of this group.
ADAM10 inh – human ADAM10 inhibitors, primary screen, biochemical, QFRET, HTS. recombinant ADAM10, EDANS/DABCYL FRET peptide cleavage, 3 h. AID 720582, 2013. 370,000 compounds, 0.62% hits. inhibition, % at 7 µM;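 active = inhibition above a per-campaign cutoff equal to the mean of compounds falling between control-based bounds plus 3 SD, cut at about 20% in these data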;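 also: 0% = DMSO wells while the 100% control is not disclosed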
sPLA2-III inh – human group III sPLA2 inhibitors, primary screen, biochemical, QFRET, BODIPY PC-A2 liposome substrate; QFRET BODIPY PC-A2 liposome hydrolysis, fluorescence; 370,000 compounds, 0.56% hits; inhibition, % at 12.2 µM; AID 743126, 2013; Group 3 secretory phospholipase A2 (Homo sapiens), Q9NZ20;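 active = inhibition above mean plus 3 SD of compounds lying within the high and low control bounds, cut at about 19% in these data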;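 also: 0% = median of test compound wells and 100% = no enzyme DMSO wells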
NR3A LBD binder – binders of NR3A ligand-binding domain, primary screen, biophysical, differential scanning fluorimetry, uHTS | NR3A LBD differential scanning fluorimetry, Tm shift; 0% = protein alone, 100% = glycine-bound protein | Tm shift relative to glycine control, % at 25 µM | 340,000 compounds, 2.5% hits | AID 1259313, 2017;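 active = melting temperature shift of at least 10% of the positive control shift, at one fixed dose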
FAS-TE inh – FAS thioesterase domain inhibitors, primary screen, biochemical, fluorescence intensity, uHTS; recombinant FAS-TE, OMFH fluorogenic substrate, fluorescence endpoint; inhibition, % at 15 µM; 360,000 compounds, 0.67% hits;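 active = compounds whose normalised, plate-corrected inhibition of enzyme fluorescence in the single-dose primary screen is 50% or more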;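 also: 0% = DMSO with enzyme and 100% = substrate without enzyme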
ADAM17 inh – ADAM17 inhibitors, primary screen, biochemical, QFRET. Disintegrin and metalloproteinase domain-containing protein 17 (Homo sapiens), P78536. recombinant ADAM17, EDANS/DABCYL FRET peptide cleavage. inhibition, % at 6.95 µM. 370,000 compounds, 0.83% hits. AID 720648, 2013;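 active = inhibition above the mean of compounds lying between control limits plus 3 SD, set per campaign, cut at about 8.5% in these data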;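 also: 0% = DMSO-only wells as the low control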
Target sequence (P78536 215-824 limits assumed): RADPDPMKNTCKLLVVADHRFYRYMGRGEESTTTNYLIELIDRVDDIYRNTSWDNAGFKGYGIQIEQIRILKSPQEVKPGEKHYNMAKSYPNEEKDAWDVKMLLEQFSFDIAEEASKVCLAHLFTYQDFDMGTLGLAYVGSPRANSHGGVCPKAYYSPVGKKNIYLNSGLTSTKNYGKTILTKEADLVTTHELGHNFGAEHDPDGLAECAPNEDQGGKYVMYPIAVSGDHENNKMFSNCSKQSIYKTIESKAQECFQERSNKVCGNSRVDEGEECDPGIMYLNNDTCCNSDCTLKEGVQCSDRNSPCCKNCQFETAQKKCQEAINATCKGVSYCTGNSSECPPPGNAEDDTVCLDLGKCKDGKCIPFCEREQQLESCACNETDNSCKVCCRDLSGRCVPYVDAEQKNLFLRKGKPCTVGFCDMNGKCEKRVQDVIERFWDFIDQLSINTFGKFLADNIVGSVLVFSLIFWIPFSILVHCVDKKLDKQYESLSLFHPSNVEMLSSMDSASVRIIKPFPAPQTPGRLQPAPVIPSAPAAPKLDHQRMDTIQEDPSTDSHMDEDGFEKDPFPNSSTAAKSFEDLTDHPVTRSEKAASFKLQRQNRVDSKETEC
FAS-TE conf – FAS thioesterase domain inhibitors, confirmation, biochemical, fluorescence intensity, single concentration | shares compounds with FAS-TE inh | recombinant FAS-TE, OMFH fluorogenic substrate | inhibition, % at 15 µM | 2,300 compounds, 45% hits | AID 624325, 2012;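 active = compounds inhibiting the enzyme by at least 50% at 15 µM in any one of the replicates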;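 also: 0% = enzyme with DMSO only and 100% = wells lacking enzyme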
An asterisk follows results filed as active; x = not tested or not shown.

SMILES	ADAM10 inh	sPLA2-III inh	NR3A LBD binder	FAS-TE inh	ADAM17 inh	FAS-TE conf
Cc1ccc(-c2nnc(COC(=O)c3cc(=O)[nH]c4ccccc34)o2)cc1	-54.9	10.1	-1.1	66.1*	-19.6	49.3*
O=C(O)CC(NC(=O)C(c1ccccc1)c1ccccc1)c1cccc([N+](=O)[O-])c1 (configuration not stated)	-7.9	0.6	0.8	51.8*	-0.4	63.6*
O=C(CN1C(=O)CSc2cc(S(=O)(=O)N3CCCCCC3)ccc21)NCCc1ccccc1	-1.4	-0.4	1.3	50.3*	-4.6	8.5
COCCCNC(=O)C[C@H]1C[C@@]2(C(=O)OC)C(=C[C@H](C3CCCC3)O[C@@H]2C)N(CCC2=CCCCC2)C1=O	-0.2	-0.3	x	x	-3.4	x
COc1ccc(Cn2c(=O)c3cccnc3n(Cc3ccc([N+](=O)[O-])cc3)c2=O)cc1	-11.1	10.2	-0.2	46.1	-2.9	x
Cc1ccc(S(=O)(=O)Nc2ccc3c(c2)c2c(n3S(=O)(=O)c3ccc(C)cc3)CCCC2=O)cc1	4.1	-1.3	-1.9	50.9*	-3.3	20.4
C=CCN(C(=O)[C@@H](C1CC1)[C@@H](O)c1ccc(Cl)cc1)c1ccccc1	4.4	-4.1	x	x	-0.2	x
Nc1[nH]c(C(=O)c2ccccc2)c(-c2cccc3ccccc23)c1C(=O)c1c(-c2ccccc2)[nH]c2ccccc12	4.7	9.5	x	x	1.8	x
Cc1nc(N)sc1C(=O)N/N=C/c1ccc([N+](=O)[O-])cc1	-3.3	-5.8	-2.3	-2.3	-1.3	x
CCc1csc(CNC(=O)C2CCC(=O)N(Cc3cccc(F)c3)C2)n1 (configuration not stated)	-1.6	2.5	13.1*	-6.1	-2.0	x
Cc1cc(C)cc(NC(=O)C(Sc2ncnc3ccccc23)c2ccccc2)c1 (configuration not stated)	-7.6	-7.0	-4.8	16.4	-3.4	x
COc1ccc2c(c1)CN1CN(Cc3ccccc3)S(=O)(=O)CC21 (configuration not stated)	-24.4	5.3	x	x	-6.8	x
O=C(NCc1ccccc1)C(c1ccco1)N1CCN(CCN2CCOCC2)CC1 (configuration not stated)	-10.7	12.9	x	x	-3.5	x
COc1ccc(C2CC(c3ccccc3)=NN2C(=O)COC(=O)c2cccc(S(=O)(=O)N(C)C)c2)cc1 (configuration not stated)	18.7	-20.2	0.5	71.8*	5.8	-0.2
O=C(N/C(=C/c1ccccc1)C(=O)N1CCOCC1)c1ccc([N+](=O)[O-])cc1	-1.6	-1.2	-4.3	53.4*	-0.7	46.9*
CC(C)(C)NC(=O)C(c1ccc(-c2ccccc2)cc1)N(C[C@H]1CC[C@@H]([C@@H]2CC[C@H](CO)O2)O1)C(=O)c1cccc(Cl)c1 (some centres not stated)	-5.9	-2.6	-2.6	12.5	0.7	x
O=[N+]([O-])c1c(Nc2ccccn2)cc(Cl)c2nonc12	-12.4	-21.5	-2.5	62.2*	-3.4	30.7
CCOC(=O)CSc1nnc(Cc2ccc(OC)cc2)n1-c1ccccc1	10.3	-1.3	0.3	-2.1	0.1	x
COC(=O)N/N=C/c1c(C)c(C(=O)c2ccc(F)cc2)n2ccccc12	-1.5	6.8	1.2	-2.1	-6.0	x
O=C(c1cc(-c2cccs2)nc2ccccc12)N1CCN(c2ccccc2)CC1	-55.1	-10.1	-5.6	50.5*	-16.8	21.5
O=C(Cc1c(F)cccc1Cl)Nc1cccc(S(=O)(=O)NC2=NCCCCC2)c1	5.2	-8.4	1.7	-1.2	-2.9	x
CC1=NN(c2ccccc2)C(=O)/C1=C\C=C\c1ccccc1	3.5	7.4	0.5	-8.7	-3.1	x
CCN(C(=O)COC(=O)c1cc(-c2cccc3ccccc23)nc2ccccc12)C1CCS(=O)(=O)C1 (configuration not stated)	-40.9	-21.0	-2.4	60.3*	-13.4	31.7
O=C(Cc1ccc(S(=O)(=O)N2CCOCC2)s1)N1CCN(S(=O)(=O)c2ccccc2[N+](=O)[O-])CC1	-5.7	-36.7	0.3	87.3*	-3.0	83.3*
Cc1cc(C)cc(N2CCCn3c2nc2c3c(=O)n(CC(=O)OCc3ccccc3)c(=O)n2C)c1	x	x	1.2	21.6	x	x
COc1cc(C2NCC(c3ccc(Cl)cc3Cl)c3c2[nH]c2ccccc32)cc(OC)c1OC (configuration not stated)	46.5*	-1.3	-0.7	66.4*	22.0*	26.9
COP(=O)(O)[C@@H](CC(C)C)NC(=O)OCc1ccccc1	-1.0	3.7	x	x	-1.3	x
